USP2a block = blocks human ubiquitin-specific protease USP2a | O75604 | USP2 core, Ub-CHOP2 coupled fluorogenic reporter, 485/531 | Potency, µM (doses to about 38.3 µM), hits mostly inhibitors | actives 0.01% (n = 330,000)
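Cell-free coupled assay: 10nM USP2 core preincubated 30min RT with compound in Tris-HCl pH 8.0/CaCl2/CHAPS buffer, then 25nM Ub-CHOP2 and 25nM reporter substrate; fluorescence (Ex 485/Em 531) read after 60min RT, normalized to NEM inhibition, concentration-response curves fitted.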
PTAP TSG101 blk = blocks PTAP/TSG101 interaction to inhibit HIV-1 budding. Q99816. Fluorescence polarization, FITC-PTAP peptide / Tsg101 binding. Potency, µM (highest dose often 115 µM), actives largely listed as inhibitors. 340,000 tested, under 10 active. AID 493005; active means well fitted inhibition curve with a large enough effect in the main read-out, with a control signal flat, not every such curve was filed as active; inconclusive means small, poorly fitted or top-dose-only effect, or effect the other way, or a change in a side signal; inactive means no such curve, though single readings can be large or run the other way
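Steps: Tsg101 binding domain dispensed (10 uM final), compounds pinned in DMSO, FITC-labeled PTAP-motif peptide added (50 nM final); after 20 min binding at room temperature, polarization measured.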
Eya2 inh = Eya2 (human) phosphatase inhibition; Potency, µM (top dose mostly 76.9 µM), usual class: inhibitors; recombinant Eya2, OMFP fluorescence dephosphorylation (OMFP is methylfluorescein phosphate); actives 0.006% (n = 330,000)
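Eya2 (0.2 uM) preincubated 10 min at ambient with compound, then OMFP substrate added at 50 uM; 10 min reaction in 50 mM HEPES pH 7.5, 50 mM NaCl, 5 uM MgCl2, 0.05% BSA, 1 mM DTT. Fluorescence read at Ex 485/Em 525 nm.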
12-LOX inh = blocks human arachidonate 12S-lipoxygenase. purified 12hLO, xylenol orange hydroperoxide absorbance. Potency, µM (highest dose often 108 µM), hits mostly inhibitors. actives 1.1% (n = 580,000). AID 1671190
Target sequence (P18054 whole entry, looked up): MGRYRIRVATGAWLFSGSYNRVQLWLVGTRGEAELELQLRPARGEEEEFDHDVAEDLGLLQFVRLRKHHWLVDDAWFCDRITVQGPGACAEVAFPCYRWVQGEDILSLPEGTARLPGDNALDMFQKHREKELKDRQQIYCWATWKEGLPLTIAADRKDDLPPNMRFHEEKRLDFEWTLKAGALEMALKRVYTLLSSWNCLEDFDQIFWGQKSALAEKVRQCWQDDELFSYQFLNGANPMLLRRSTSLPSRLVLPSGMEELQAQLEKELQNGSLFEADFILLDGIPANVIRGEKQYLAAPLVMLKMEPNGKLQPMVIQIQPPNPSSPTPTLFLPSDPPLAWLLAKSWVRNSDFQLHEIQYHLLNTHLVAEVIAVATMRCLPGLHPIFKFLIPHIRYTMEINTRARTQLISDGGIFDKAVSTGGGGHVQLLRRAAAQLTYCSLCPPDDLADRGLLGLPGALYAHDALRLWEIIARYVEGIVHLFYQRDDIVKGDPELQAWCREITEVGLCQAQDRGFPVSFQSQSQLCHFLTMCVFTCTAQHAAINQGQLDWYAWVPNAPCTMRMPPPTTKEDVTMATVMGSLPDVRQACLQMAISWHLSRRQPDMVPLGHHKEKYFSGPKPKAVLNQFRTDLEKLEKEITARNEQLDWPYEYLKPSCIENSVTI
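Purified human 12hLO at 150 nM in 25 mM Hepes, 0.01% Triton X-100, pH 7.0, preincubated 15 min at room temperature with compound. Reaction started with 40 uM arachidonic acid, 30 min at room temperature. Hydroperoxide measured by Fe-xylenol orange, 573/405 nm absorbance ratio.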
Numbers stand for hits; - = inactive; ? = inconclusive; . = no result given; ! = repeats disagree; [ ] = remark or other dose. Only some compounds are listed: those with a hit (about 1.1% of all), similar ones and a draw of the others. Unless noted, the call rests on the fitted dose curve; in most records, active means well fitted curve in the direction sought with a large enough effect; inconclusive means small, poorly fitted or top-dose-only effect, or another doubt; inactive means no such curve, though single readings can be large; an effect the other way counts as inactive or inconclusive.

SMILES	USP2a block	PTAP TSG101 blk	Eya2 inh	12-LOX inh
CC(C)=C1C(=O)NN(c2ccc(F)c(Cl)c2)C1=O	-	.	-	10µM
CCCCc1c(C)nc2ccc(OC)cc2c1SCCC(=O)O	-	-	-	45µM
O=C(O)C(Cc1ccccc1)N1C(=O)/C(=C/c2cccs2)SC1=S (stereo unspecified)	-	-	-	?
O=C(C1=Cc2cc(Cl)ccc2OC1)N1CCN(S(=O)(=O)c2cc(F)ccc2F)CC1	.	.	.	39.8µM
CN(C)/C=C/C(=O)c1ccc(Oc2ccccc2)cc1	-	-	-	5.01µM
Cc1cccc(OCC(=O)N2CCC(N3CCOCC3)CC2)c1	-	-	-	1.58µM
COc1ccc(C(=NNc2ccccc2C(=O)O)c2ccc(OC)cc2)cc1	-	-	-	?
O=c1[nH]c(C2CCN(Cc3ccccc3C(F)(F)F)CC2)nn1Cc1ccccc1	.	.	.	-
CN1N=C2c3ccccc3CCCC2C1c1ccc(F)cc1 (stereo unspecified)	-	-	-	39.8µM
CCN=C(N/N=C/c1ccc([N+](=O)[O-])cc1)SC	-	-	-	31.6µM
COCCNC(=O)Cc1c[nH]c2ncc(-c3ccc(OC)cc3)cc12	.	.	.	-
Cc1ccc2[nH]c(C(=O)NCc3ccco3)cc2c1	.	.	.	-
NCC(=O)N1Cc2ccccc2CC2(CCN(CC3CCOCC3)C2)C1 (stereo unspecified)	.	.	.	-
O=C(Nc1ccc(Cl)cc1)[C@@H]1[C@@H]2C(=O)N(c3cccc(F)c3)C(=O)[C@@H]2[C@H]2C=CC=NN21	-	-	-	-
CCC(C)NC(=O)c1ccccc1NS(=O)(=O)c1cccc(C(=O)O)c1 (stereo unspecified)	.	.	.	-
O=C(O)c1cc(=O)c2ccccc2[nH]1	-	-	-	13µM!
O=C(O)C(c1c[nH]c2cc(F)ccc12)N1CCN(C(c2ccccc2)c2ccccc2)CC1 (stereo unspecified)	.	.	.	17.8µM
COc1ccc(-c2cnc3c(NC=O)cc(-c4ccccc4OC)cn23)cc1OC	.	.	.	6.31µM
COc1cccc(C2c3cc4c(cc3OC(N3CCOCC3)C2C)OCO4)c1O (stereo unspecified)	.	-	.	31.6µM
O=C(c1ccccc1)N1CCC(N2C(=O)C(OCC3CC3)C23CCCCC3)CC1 (stereo unspecified)	.	.	.	-
Cc1ccc(-n2nc(C)c([C@H]3C=C[C@@H](OC(=O)Nc4cccc(C(F)(F)F)c4)C3)c2C)cc1Cl	.	.	.	-
COc1ccccc1Cn1[nH]nnc1=S	-	-	-	22.4µM
Fc1ccccc1CN1CCN(c2ncccn2)CC1	-	-	-	0.562µM
COc1ccc(-n2nc(C)c([C@@H]3C=C[C@@H](NCc4ccccc4)C3)c2C)cc1	.	.	.	-
O=C(/C=C/c1ccco1)NCC1OCCc2ccccc21 (stereo unspecified)	-	-	-	44.7µM
SMILES	USP2a block	PTAP TSG101 blk	Eya2 inh	12-LOX inh
CC1(CCc2ccccc2)NC(=S)N(c2ccc(Cl)cc2)N1 (stereo unspecified)	-	-	-	?
O=c1[nH]c(=O)c2[nH]c(=S)[nH]c2[nH]1	.	-	.	0.71µM
Cc1ccc(S(=O)(=O)N(C)C2CCOc3ccccc32)cc1 (stereo unspecified)	.	.	.	-
COc1ccc(-c2nc(C3CC3)nc3c2CCN(Cc2cccn2C)CC3)cc1	.	.	.	-[6.33 µM]
COC(=O)C1=C(CCc2ccccc2)NC(=O)NC1c1ccc(Cl)cc1 (stereo unspecified)	.	-	.	35.5µM
COc1cccc(/C=N/n2nnnc2N)c1OCc1ccccc1Cl	-	-	-	-
Cc1cc(NS(=O)(=O)c2ccc(NC(=S)NC(=O)c3ccncc3)cc2)no1	-	-	-	-
C=CCNC(=O)c1cc(-c2ccccc2)sc1N	.	.	.	-
O=C(CN1C(=O)/C(=C/c2ccco2)SC1=S)Nc1ccc(C(=O)O)c(O)c1	-	-	-	28.2µM
O=C(Cc1ccc(Cl)cc1)N1CCC2(CC1)NC(=O)N(c1cccc(F)c1)N2	.	.	.	3.2µM
Cc1ccc(N/N=C(\C#N)C(N)=S)c(C)c1	-	-	-	8.91µM
COc1ccc(/C=C2\SC(=S)N(CC(=O)OCC(=O)Nc3cc(Cl)cc(Cl)c3)C2=O)cc1	-	-	-	39.8µM
CN(C)c1ccc(C=Cc2ccnc3c(O)cccc23)cc1	.	.	.	11.2µM
CCc1ccc(-n2cc(-c3ccc([N+](=O)[O-])cc3)[nH]c2=S)cc1	-	-	-	-
COc1cccc(C(=O)/C(C#N)=C\c2ccc(F)c(Br)c2)c1	.	.	.	18µM
COC(=O)[C@@H]1Cc2c([nH]c3ccccc23)[C@@H]2C[C@@H](NCCNC(C)=O)C[C@@H](c3cccc(Cl)c3)N12	.	.	.	-
O=C(COC(=O)c1cnccn1)Nc1ncc(C(F)(F)F)cc1Cl	-	-	?	5µM
COc1cc(CN2CCN(Cc3ccc(C)cc3)CC2)cc(OC)c1	.	.	.	0.501µM
CCOC(=O)N1CCN(Cc2cc(=O)oc3cc(O)c(Cl)cc23)CC1	.	.	.	-
COC(=O)C1=C(C)N(Cc2ccc(Cl)cc2)C(=S)NC1c1ccc(Br)cc1 (stereo unspecified)	.	.	.	31.6µM
O=C1C=C(C2CCCCC2)C(=O)c2ccccc21	.	-	.	44.7µM
Cc1cccc2sc(NC(=O)C3CCN(S(=O)(=O)c4cc([N+](=O)[O-])ccc4Cl)CC3)nc12	-	-	-	39.8µM
CSc1cccc(NC(=O)COc2cccc(-c3nnc4n3CCCC4)c2)c1	.	.	.	-
CCOC(=O)c1sc2nc3c(SCC(=O)O)cc(C(=O)c4cc(F)ccc4O)cn3c(=O)c2c1C	-	-	-	?
COc1ccc(Cl)cc1NC(=S)N(Cc1ccc(C(=O)O)cc1)Cc1ccc(OC)c(OC)c1	-	-	-	-
SMILES	USP2a block	PTAP TSG101 blk	Eya2 inh	12-LOX inh
Cc1ccc(CNC(=O)CN2NS(=O)(=O)c3ccccc3C2=O)cc1	.	.	.	20µM
S=c1[nH]c2ccc(Cc3ccc4[nH]c(=S)[nH]c4c3)cc2[nH]1	-	-	-	44.7µM
COc1cc(CCN(C(C)=O)C2C(=O)Nc3ccccc3N=C2c2ccc3c(c2)OCO3)cc(OC)c1 (stereo unspecified)	.	.	.	2µM
O=S(=O)(NCc1ccc(N2CCOCC2)nc1)c1ccc(Cl)c(Cl)c1	.	.	.	-
O=C(CN1C(=O)NC(c2ccc(Cl)cc2)C2=C1COC2=O)Nc1ccc(F)c(Cl)c1 (stereo unspecified)	.	.	.	7.9µM
Cc1ncc2n1C(=O)N(C1CCN(Cc3ccccc3)CC1)C2	.	.	.	-
O=C(/C=C/c1ccc([N+](=O)[O-])cc1)/C=C/c1ccco1	-	.	-	17.8µM
CCC(=O)c1sc(Nc2ccc(Cl)cc2C)nc1N	.	.	.	-
CCc1ccccc1N/N=C(/c1ccccc1)c1ccc(Br)cc1	.	.	.	7.94µM
c1ccc(CCCN2CC[C@H](c3nc4ccccc4s3)C2)cc1	.	.	.	-
CC(C)C(C)NC(=O)c1ccc(CNC(=O)OC(C)(C)C)cc1 (stereo unspecified)	.	.	.	-
COC(CNC(=O)c1cccc(-n2c(=S)[nH]c3cc(Cl)ccc3c2=O)c1)OC	-	-	-	1.8µM
O=C(CCc1c[nH]c2ccccc12)N1CCC[C@H](n2c(=O)n(CC3CC3)c3cccnc32)C1	.	.	.	-
Cc1ccc(C(=O)c2sc(Nc3ccc(Cl)cc3C)nc2N)cc1	.	.	.	28.2µM
Nc1cc(S(=O)(=O)Nc2ccccc2Cl)ccc1N1CCCCC1	-	-	-	28.2µM
COc1ccc2cc(CN(C)C(=O)CNC(=O)c3ccccc3F)ccc2c1	.	.	.	-
COc1ccc(CCC(=O)NC2CC(=O)N(c3cccc(F)c3)C2)cc1 (stereo unspecified)	.	.	.	-
COc1ccccc1C(=O)Nn1c(-c2ccc(F)cc2)nc2ccccc2c1=O	.	.	.	-
CCn1c(-c2csc(C(C)C)c2)n[nH]c1=S	-	-	-	?
COc1ccc2c(c1)C1NC(=S)NC(C)(O2)C1C(=O)Nc1ccc(Cl)cc1 (stereo unspecified)	-	-	-	40µM
Cc1ccc(C(=O)N2CCC3(CC2)NC(=O)N(c2cccc(F)c2)N3)s1	.	.	.	-
CCCCCC1CCC(c2ccc(C(=O)CCN(C)C)cc2)CC1 (stereo unspecified)	.	.	.	7.9µM
COc1cccc(C(=O)OC(C)CN2CCCC2)c1 (stereo unspecified)	-	-	-	-

Screening data (PubChem)
